Results reported in PubChem BioAssay (NCI).
The panel holds about 83,000 compounds, 20% with a hit somewhere; the sample as a whole holds those more often.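 Results are percent growth after 48 hours of single-concentration exposure. 100 means growth as in untreated cells, lower positive values show inhibition; negative values down to -100 show cell death.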 Unmarked numbers belong to inactive results. The source made the active and inactive calls. The calls were made as follows: active = growth percent below 10; inactive = the rest.

What was measured:
Test in all cases: NCI-60 one-dose screen, 48 h (100 = growth as untreated, 0 = no growth, -100 = all killed)
Conditions in all cases: 10 µM
[1] = system: NCI-H23 lung
[2] = system: NCI-H226 lung
[3] = system: NCI-H322M lung
[4] = system: HOP-62 NSCLC
[5] = system: NCI-H460 lung
[6] = system: HOP-92 NSCLC
[7] = system: NCI-H522 lung
[8] = system: A549/ATCC NSCLC
[9] = system: 786-0 renal
[10] = system: COLO 205 colon

SMILES	growth [1]	growth [2]	growth [3]	growth [4]	growth [5]	growth [6]	growth [7]	growth [8]	growth [9]	growth [10]
O=C(c1ccccc1)C(Nc1ccccc1)c1ccccc1 (centres undefined)	84.5%	82.7%	85.4%	83.5%	98.1%	78.6%	67.7%	87.4%	97.3%	
COc1ccc(-c2nc(NC(=O)CS(=O)(=O)c3ccc(F)cc3)sc2C)cc1	37%	93.9%	69.5%	65.3%	59.2%	37%	49%	54.2%	60.9%	
N#CN1CC[C@H](C(=O)Nc2ncc(-c3ccncc3)s2)C1	-22% (active)	-9.42% (active)	11.1%	-7.49% (active)	3.58% (active)	-0.157% (active)	-37.8% (active)	-32.4% (active)	5.77% (active)	
C[C@]12CC[C@H]3[C@@H](CC=C4C[C@@H](O)CC[C@@]43C)[C@@H]1CC[C@@H]2C(=O)C/C=N/O	86.6%	107%	88.5%	76.8%	97.9%	54.9%	79.4%	89.5%	90.8%	
Cc1nn2c(/C=C3/C(=O)Nc4ccc(Cl)cc43)c(-c3ccccc3)nc2s1	51.4%	33.4%	12.7%	-19.8% (active)	25.7%	-5.92% (active)	43.6%	24.2%	41.2%	
CCN1CCN(c2ccc(Nc3ncnc4c3nnn4CCc3cc(OC)cc(OC)c3)cc2)CC1	88.8%	85.8%	95.6%	99.4%	106%	89.6%	96.1%	95.5%	99.6%	
CCc1c(C)[nH]c(=O)c(C(N)=O)c1C#N	107%	117%	104%	96.7%	106%	109%	80.5%	89.4%	96.2%	110%
COc1ccc(Nc2nc(NCc3ccccc3)c3ccccc3n2)cc1	77.3%	6.99% (active)	41.1%	-48% (active)	3.09% (active)	-4.85% (active)	50.1%	21.9%	33.9%	
COc1ccc(S(=O)(=O)Nc2cc(/C=C\c3cc(OC)c(OC)c(OC)c3)ccc2OC)cc1	27.6%	11.8%	23.8%	48.7%	5.27% (active)	12.7%	-27.9% (active)	18%	19%	
CCOC(=O)C(=O)Cc1cccnn1	101%	95.2%	109%	103%	116%	86.1%	97.2%	97.5%	96.4%	
O=CNc1c(Cl)cc2c(c1Cl)Cc1cc([N+](=O)[O-])ccc1-2	58.3%	90.1%	78%	67.6%	31.4%	60.6%	44.7%	38.4%	109%	
O=C(NCc1cn(Cc2cccc(Oc3ccccc3)c2)nn1)c1cccnc1Nc1ccccc1	51.9%	61.5%	76.9%	54.8%	27%	34.9%	54.5%	50.6%	51.4%	69.9%
Cn1c([N+](=O)[O-])cnc1C=C1C(=O)c2ccccc2C1=O	53.7%	81.7%	72.7%	74.7%	68.9%	20.4%	3.27% (active)	65.6%	41.1%	
Nc1ccc(C2=CC(c3ccc(Cl)cc3)N3C=CSC3=N2)cc1 (centres undefined)	-46.6% (active)	-71.4% (active)	-57.2% (active)	-63.8% (active)	-6.81% (active)	-22.7% (active)	-65.9% (active)	-39.3% (active)	-90.9% (active)	
N#Cc1ncc(-c2cc(F)ccc2F)c(NC2CCCCCC2)n1	89.9%	92.6%	73.6%	65.9%	48.5%	65.2%	68%	78%	97.6%	
COc1ccc(-c2n/c(=C\c3c(O)[nH]c4ccccc34)cc3c2=Nc2ccccc2-3)cc1	33.8%	59.7%	96%	86.2%	9.63% (active)	42.1%	63.1%	37.4%	-31.3% (active)	
CCOC(=O)c1ccc(NC(=O)Nc2nncs2)cc1	21.9%	-21.3% (active)	43.2%	26.4%	7.58% (active)	58.2%	7.15% (active)	19.4%	35.4%	
Cc1noc(C)c1-c1ccc2nc(NC(=O)[C@H]3CCN(C#N)C3)cn2c1	76.1%	91.1%	99.3%	92.8%	98.7%	67.3%	25.2%	94.6%	78.6%	
COc1cc(-c2nc(-c3nnc(-c4cccnc4)o3)c3ccccn23)cc(OC)c1OC	101%	86%	101%	102%	109%	100%	94.7%	93.9%	89.1%	
Cc1nc2sccn2c1-c1csc(Nc2cccc(Cl)c2C)n1	52.1%	57.3%	81%	79.3%	61.2%	16.3%	41.8%	37.5%	63.3%	69.7%
CNC(=S)Sc1ccc([N+](=O)[O-])cc1[N+](=O)[O-]	83.5%	78.9%	99.1%	83%	102%	23.6%	-57.7% (active)	80.8%	93.9%	
CC1(C)CNC(=O)N1	104%	92.8%	109%	92.6%	106%	87%	83.9%	93.3%	94.3%	
CC(C)(C)c1ccc(OCCCCCCN2CCNCC2)cc1	61.5%	73.4%	85.1%	67.8%	35.4%	16.8%	66.2%	55.1%	-50.7% (active)	
CCc1ccc(Nc2cc(C)nc3nc(C)nn23)cc1	3.75% (active)	62.1%	61.7%	26.8%	-43.3% (active)	-3% (active)	-14.6% (active)	-17.6% (active)	34.8%	-96.4% (active)
CC(C)/C=N/NC(N)=S	96.6%	95.7%	101%	75.6%	97.4%	73.1%	94%	71.8%	100%	
COC(=O)CCCCCCCCC(C)c1ccc(C(C)=O)cc1 (centres undefined)	99.9%	104%	121%	100%	108%	113%	101%	105%	102%	
O=C(Cn1ccc(=O)[nH]c1=O)c1ccc([N+](=O)[O-])o1	108%	103%	120%	118%	100%	136%	-91.7% (active)	109%	108%	
Cn1c(N)c(N=Cc2ccccc2)c(=O)n(C)c1=O	103%	108%	114%	96.3%	114%	102%	101%	105%	103%	
Oc1[nH]c2ccccc2c1/C=c1/cc2c(c(-c3ccc(C(F)(F)F)cc3)n1)=Nc1ccccc1-2	71.1%	54.1%	93.8%	85%	22%	20.7%	33.5%	56.8%	66%	
CCOC(=O)Nc1ccc2c(c1)C(=O)N(CC)c1ccccc1O2	30.1%	14.5%	50%	24.8%	9.56% (active)	33.7%	-39% (active)	19.4%	31.1%	
